From the supplement of paper PMC11732987, “Enantioselective OTUD7B fragment discovery through chemoproteomics screening and high-throughput optimisation” (Communications Chemistry, 2025)

How the values were obtained:
Test in all cases: log2 ratio of Biotin-Ahx-Ub-VS probe labelling (compound/DMSO); higher = less target engagement, active = hit call of the paper (q ≤ 0.05, log2 ratio ≤ -1)
Settings in all cases: treatment time: 3 h
[1] = compound: CN(Cc1cccc(Br)c1)C(=O)CCl
Method in brief: (§1)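 DUBs in HEK293T lysate were labelled with Biotin-Ahx-Ub-VS (0.5 µM final, 1 h) after a 3 h treatment with compound at 50 or 200 µM or with DMSO, done in triplicate on 495 µg of lysate per sample. NeutrAvidin-enriched proteins were digested with LysC and trypsin and run by diaPASEF LC-MS/MS. Median-normalised label-free quantities gave average base-two log ratios of compound to DMSO by unpaired t-test, restricted to proteins with at least 2 unique peptides.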

[2] = compound: CN(Cc1cccc(OCc2ccccc2C)c1)C(=O)CCl
Method in brief: as §1

[3] = compound: CN(Cc1ccccc1)C(=O)CCl
Method in brief: as §1

[4] = compound: COc1ccc(CN(C)C(=O)CCl)cc1
Method in brief: as §1

[5] = compound: COc1cccc(CN(CCCc2ccccc2)C(=O)CCl)c1
Method in brief: as §1

[6] = compound: ClCC(=O)N1CCc2cc(Cl)c(Cl)cc2C1
Method in brief: as §1

[7] = compound: ClCC(=O)N1CCc2nc(ncc2C1)-c1ccccc1
Method in brief: as §1

[8] = compound: ClCC(=O)N1CCc2nocc2C1
Method in brief: as §1

[9] = compound: ClCC(=O)N1CCc2scc(Br)c2C1
Method in brief: as §1

[10] = compound: ClCC(=O)NC(C1CCCC1)c1cccs1
Method in brief: as §1

Measured: log2 ratio of Biotin-Ahx-Ub-VS probe labelling

USP24 (UniProt Q9UPU5)
active: [1]; compound concentration: 200uM -1.48 | [2]; compound concentration: 200uM -2.02 | [5]; compound concentration: 200uM -1.68 | [6]; compound concentration: 200uM -2.35 | [7]; compound concentration: 200uM -1.41 | [9]; compound concentration: 50uM -1.1 | [9]; compound concentration: 200uM -2.46
inactive: [1]; compound concentration: 50uM -0.487 | [2]; compound concentration: 50uM -0.993 | [3]; compound concentration: 50uM -0.374 | [3]; compound concentration: 200uM -0.994 | [4]; compound concentration: 50uM -0.209 | [4]; compound concentration: 200uM -0.569 | [5]; compound concentration: 50uM -0.878 | [6]; compound concentration: 50uM -0.754 | [7]; compound concentration: 50uM -0.355 | [8]; compound concentration: 50uM -0.201 | [8]; compound concentration: 200uM -0.568 | [10]; compound concentration: 50uM -0.0604 | [10]; compound concentration: 200uM -0.635

ALG13 (UniProt Q9NP73)
inactive: [1]; compound concentration: 50uM 0.0661 | [1]; compound concentration: 200uM -0.148 | [2]; compound concentration: 50uM 0.469 | [2]; compound concentration: 200uM -0.522 | [3]; compound concentration: 50uM 0.171 | [3]; compound concentration: 200uM 0.0619 | [4]; compound concentration: 50uM 0.45 | [4]; compound concentration: 200uM 0.0354 | [5]; compound concentration: 50uM 0.162 | [5]; compound concentration: 200uM -0.285 | [6]; compound concentration: 50uM 0.247 | [6]; compound concentration: 200uM 0.454 | [7]; compound concentration: 50uM 0.157 | [7]; compound concentration: 200uM -0.117 | [8]; compound concentration: 50uM 0.493 | [8]; compound concentration: 200uM -0.0466 | [9]; compound concentration: 50uM 0.393 | [9]; compound concentration: 200uM 0.369 | [10]; compound concentration: 50uM -0.273 | [10]; compound concentration: 200uM 0.0789

USP4 (UniProt Q13107)
Chain of UniProt Q13107 (Q13107 whole entry): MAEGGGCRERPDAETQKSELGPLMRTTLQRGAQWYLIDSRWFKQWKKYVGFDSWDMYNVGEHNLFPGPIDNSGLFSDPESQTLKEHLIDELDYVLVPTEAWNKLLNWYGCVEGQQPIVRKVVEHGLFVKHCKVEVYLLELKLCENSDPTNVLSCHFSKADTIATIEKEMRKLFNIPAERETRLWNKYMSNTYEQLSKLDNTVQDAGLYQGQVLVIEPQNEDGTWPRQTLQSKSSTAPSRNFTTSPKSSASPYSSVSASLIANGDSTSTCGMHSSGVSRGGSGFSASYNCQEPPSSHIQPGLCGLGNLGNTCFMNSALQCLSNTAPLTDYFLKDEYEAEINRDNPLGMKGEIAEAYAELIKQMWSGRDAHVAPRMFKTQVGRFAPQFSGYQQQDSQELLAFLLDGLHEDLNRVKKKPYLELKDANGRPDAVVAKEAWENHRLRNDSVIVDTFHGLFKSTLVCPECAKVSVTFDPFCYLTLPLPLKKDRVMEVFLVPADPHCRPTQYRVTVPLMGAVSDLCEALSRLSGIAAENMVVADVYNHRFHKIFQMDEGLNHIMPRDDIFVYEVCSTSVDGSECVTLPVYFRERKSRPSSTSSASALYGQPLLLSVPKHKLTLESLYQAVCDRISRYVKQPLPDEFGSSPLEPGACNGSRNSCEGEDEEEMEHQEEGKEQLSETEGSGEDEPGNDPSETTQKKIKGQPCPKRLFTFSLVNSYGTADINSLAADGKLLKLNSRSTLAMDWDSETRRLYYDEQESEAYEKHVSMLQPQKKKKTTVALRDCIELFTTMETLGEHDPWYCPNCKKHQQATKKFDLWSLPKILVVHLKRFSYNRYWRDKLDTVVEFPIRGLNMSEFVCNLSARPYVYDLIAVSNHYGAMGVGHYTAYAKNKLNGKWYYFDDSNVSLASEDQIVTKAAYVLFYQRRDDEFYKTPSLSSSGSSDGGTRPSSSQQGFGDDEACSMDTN
active: [2]; compound concentration: 200uM -1.72 | [6]; compound concentration: 200uM -1.88 | [7]; compound concentration: 200uM -1.65 | [10]; compound concentration: 50uM -1.38
inactive: [1]; compound concentration: 50uM -0.457 | [1]; compound concentration: 200uM 0.551 | [2]; compound concentration: 50uM 0.0716 | [3]; compound concentration: 50uM -0.596 | [3]; compound concentration: 200uM -0.256 | [4]; compound concentration: 50uM -0.643 | [4]; compound concentration: 200uM 0.475 | [5]; compound concentration: 50uM 0.418 | [5]; compound concentration: 200uM -0.294 | [6]; compound concentration: 50uM 0.245 | [7]; compound concentration: 50uM 0.281 | [8]; compound concentration: 50uM -0.605 | [8]; compound concentration: 200uM 0.447 | [9]; compound concentration: 50uM 0.067 | [9]; compound concentration: 200uM -0.445 | [10]; compound concentration: 200uM -0.493

USP39 (UniProt Q53GS9)
inactive: [1]; compound concentration: 50uM 0.105 | [1]; compound concentration: 200uM -0.535 | [2]; compound concentration: 50uM -0.137 | [2]; compound concentration: 200uM 0.0162 | [3]; compound concentration: 50uM -0.0746 | [3]; compound concentration: 200uM 0.0651 | [4]; compound concentration: 50uM 0.011 | [4]; compound concentration: 200uM -0.086 | [5]; compound concentration: 50uM 0.17 | [5]; compound concentration: 200uM 0.063 | [6]; compound concentration: 50uM 0.017 | [6]; compound concentration: 200uM -0.298 | [7]; compound concentration: 50uM 0.044 | [7]; compound concentration: 200uM 0.117 | [8]; compound concentration: 50uM -0.102 | [8]; compound concentration: 200uM -0.0827 | [9]; compound concentration: 50uM -0.0611 | [9]; compound concentration: 200uM -0.272 | [10]; compound concentration: 50uM 0.165 | [10]; compound concentration: 200uM 0.014

USP10 (UniProt Q14694)
Chain of UniProt Q14694 (Q14694 whole entry): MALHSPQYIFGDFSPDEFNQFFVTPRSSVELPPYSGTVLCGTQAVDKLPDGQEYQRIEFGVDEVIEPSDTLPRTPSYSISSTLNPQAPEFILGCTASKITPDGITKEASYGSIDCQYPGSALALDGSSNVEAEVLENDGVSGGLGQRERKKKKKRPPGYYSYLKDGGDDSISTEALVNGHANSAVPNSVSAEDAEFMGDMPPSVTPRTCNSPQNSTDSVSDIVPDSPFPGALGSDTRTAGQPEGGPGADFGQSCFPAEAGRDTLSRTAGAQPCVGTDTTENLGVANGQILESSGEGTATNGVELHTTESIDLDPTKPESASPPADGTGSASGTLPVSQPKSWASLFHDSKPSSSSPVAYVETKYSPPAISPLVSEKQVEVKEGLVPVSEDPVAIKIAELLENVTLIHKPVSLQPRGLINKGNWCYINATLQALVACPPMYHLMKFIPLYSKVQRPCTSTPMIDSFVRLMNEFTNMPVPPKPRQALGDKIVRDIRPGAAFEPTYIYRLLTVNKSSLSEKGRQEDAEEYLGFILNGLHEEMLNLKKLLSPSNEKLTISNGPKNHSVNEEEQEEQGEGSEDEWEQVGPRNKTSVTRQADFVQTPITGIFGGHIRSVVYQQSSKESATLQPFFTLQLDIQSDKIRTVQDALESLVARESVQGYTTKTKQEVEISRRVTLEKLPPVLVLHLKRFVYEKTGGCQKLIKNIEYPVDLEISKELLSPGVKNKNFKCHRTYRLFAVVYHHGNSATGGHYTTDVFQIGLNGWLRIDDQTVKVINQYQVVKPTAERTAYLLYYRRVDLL
inactive: [1]; compound concentration: 50uM -0.146 | [1]; compound concentration: 200uM -0.153 | [2]; compound concentration: 50uM -0.287 | [2]; compound concentration: 200uM -0.0982 | [3]; compound concentration: 50uM -0.177 | [3]; compound concentration: 200uM 0.0371 | [4]; compound concentration: 50uM -0.151 | [4]; compound concentration: 200uM -0.0732 | [5]; compound concentration: 50uM -0.12 | [5]; compound concentration: 200uM 0.0548 | [6]; compound concentration: 50uM -0.188 | [6]; compound concentration: 200uM -0.0346 | [7]; compound concentration: 50uM -0.0484 | [7]; compound concentration: 200uM -0.151 | [8]; compound concentration: 50uM -0.2 | [8]; compound concentration: 200uM -0.136 | [9]; compound concentration: 50uM -0.066 | [9]; compound concentration: 200uM 0.0425 | [10]; compound concentration: 50uM -0.148 | [10]; compound concentration: 200uM 0.0706

UniProt Q9P2H5
Chain of UniProt Q9P2H5 (Q9P2H5 whole entry): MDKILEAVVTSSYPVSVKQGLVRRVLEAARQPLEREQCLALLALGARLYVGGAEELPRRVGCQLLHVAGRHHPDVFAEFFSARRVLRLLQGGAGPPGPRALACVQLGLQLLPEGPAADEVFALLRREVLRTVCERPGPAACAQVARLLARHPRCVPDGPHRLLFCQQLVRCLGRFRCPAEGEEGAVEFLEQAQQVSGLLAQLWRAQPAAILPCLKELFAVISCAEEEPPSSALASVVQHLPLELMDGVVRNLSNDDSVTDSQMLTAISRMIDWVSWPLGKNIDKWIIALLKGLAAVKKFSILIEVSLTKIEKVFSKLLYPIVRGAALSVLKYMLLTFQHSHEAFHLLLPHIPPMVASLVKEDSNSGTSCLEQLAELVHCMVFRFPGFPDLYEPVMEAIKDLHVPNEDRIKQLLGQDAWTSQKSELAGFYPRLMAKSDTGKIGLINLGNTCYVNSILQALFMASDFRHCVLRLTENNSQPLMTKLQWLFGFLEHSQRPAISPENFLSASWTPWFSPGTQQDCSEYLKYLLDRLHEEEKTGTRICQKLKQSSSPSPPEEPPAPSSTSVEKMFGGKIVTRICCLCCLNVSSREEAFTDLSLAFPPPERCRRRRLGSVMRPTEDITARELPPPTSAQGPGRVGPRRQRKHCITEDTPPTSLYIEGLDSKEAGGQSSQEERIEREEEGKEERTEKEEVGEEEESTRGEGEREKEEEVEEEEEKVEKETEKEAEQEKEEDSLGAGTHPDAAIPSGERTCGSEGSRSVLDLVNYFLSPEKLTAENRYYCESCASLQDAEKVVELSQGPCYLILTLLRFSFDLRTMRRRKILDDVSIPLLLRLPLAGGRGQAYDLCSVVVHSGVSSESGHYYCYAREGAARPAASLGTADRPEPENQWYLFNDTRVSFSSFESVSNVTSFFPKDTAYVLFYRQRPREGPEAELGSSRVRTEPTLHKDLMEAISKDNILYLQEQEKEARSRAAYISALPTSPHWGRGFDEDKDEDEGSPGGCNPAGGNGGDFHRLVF
inactive: [1]; compound concentration: 50uM 0.0586 | [1]; compound concentration: 200uM -0.355 | [2]; compound concentration: 50uM -0.626 | [2]; compound concentration: 200uM -0.327 | [3]; compound concentration: 50uM -0.0969 | [3]; compound concentration: 200uM -0.154 | [4]; compound concentration: 50uM -0.301 | [4]; compound concentration: 200uM -0.182 | [5]; compound concentration: 50uM -0.114 | [5]; compound concentration: 200uM -0.29 | [6]; compound concentration: 50uM -0.263 | [6]; compound concentration: 200uM -0.82 | [7]; compound concentration: 50uM 0.133 | [7]; compound concentration: 200uM -0.449 | [8]; compound concentration: 50uM -0.415 | [8]; compound concentration: 200uM -0.273 | [9]; compound concentration: 50uM -0.192 | [9]; compound concentration: 200uM -0.595 | [10]; compound concentration: 50uM 0.156 | [10]; compound concentration: 200uM 0.0366

USP8 (UniProt P40818)
Chain of UniProt P40818 (P40818 whole entry): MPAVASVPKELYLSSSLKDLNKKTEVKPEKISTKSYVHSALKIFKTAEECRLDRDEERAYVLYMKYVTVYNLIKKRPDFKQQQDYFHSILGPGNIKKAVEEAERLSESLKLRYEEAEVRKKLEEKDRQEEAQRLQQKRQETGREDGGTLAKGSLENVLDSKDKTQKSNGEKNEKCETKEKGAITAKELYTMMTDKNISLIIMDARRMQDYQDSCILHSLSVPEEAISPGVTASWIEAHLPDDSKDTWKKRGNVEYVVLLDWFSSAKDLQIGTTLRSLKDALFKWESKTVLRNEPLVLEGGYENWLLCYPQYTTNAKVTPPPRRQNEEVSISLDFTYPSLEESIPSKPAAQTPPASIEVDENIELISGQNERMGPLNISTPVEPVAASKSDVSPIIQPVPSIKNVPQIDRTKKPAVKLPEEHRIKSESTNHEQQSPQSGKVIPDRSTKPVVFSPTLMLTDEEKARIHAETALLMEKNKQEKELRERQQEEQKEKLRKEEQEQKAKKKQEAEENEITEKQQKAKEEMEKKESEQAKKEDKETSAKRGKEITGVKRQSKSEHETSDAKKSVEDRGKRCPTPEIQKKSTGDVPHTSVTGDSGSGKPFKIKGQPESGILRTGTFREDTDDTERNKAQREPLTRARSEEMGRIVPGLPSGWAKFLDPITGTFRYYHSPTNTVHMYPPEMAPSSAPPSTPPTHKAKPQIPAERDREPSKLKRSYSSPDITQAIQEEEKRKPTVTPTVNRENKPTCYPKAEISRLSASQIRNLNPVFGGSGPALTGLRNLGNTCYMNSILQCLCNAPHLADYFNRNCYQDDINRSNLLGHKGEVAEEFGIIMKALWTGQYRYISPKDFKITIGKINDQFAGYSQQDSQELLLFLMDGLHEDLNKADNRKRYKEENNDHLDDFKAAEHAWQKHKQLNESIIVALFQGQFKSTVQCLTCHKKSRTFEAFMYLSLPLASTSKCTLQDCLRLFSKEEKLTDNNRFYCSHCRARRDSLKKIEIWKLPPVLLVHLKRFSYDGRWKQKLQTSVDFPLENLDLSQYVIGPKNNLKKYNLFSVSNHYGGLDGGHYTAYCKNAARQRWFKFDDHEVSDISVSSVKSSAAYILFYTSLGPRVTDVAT
inactive: [1]; compound concentration: 50uM -0.123 | [1]; compound concentration: 200uM -0.132 | [2]; compound concentration: 50uM -0.488 | [2]; compound concentration: 200uM -0.321 | [3]; compound concentration: 50uM -0.346 | [3]; compound concentration: 200uM -0.338 | [4]; compound concentration: 50uM -0.306 | [4]; compound concentration: 200uM -0.187 | [5]; compound concentration: 50uM -0.167 | [5]; compound concentration: 200uM -0.253 | [6]; compound concentration: 50uM 0.0209 | [6]; compound concentration: 200uM -0.351 | [7]; compound concentration: 50uM -0.00835 | [7]; compound concentration: 200uM -0.371 | [8]; compound concentration: 50uM -0.247 | [8]; compound concentration: 200uM -0.347 | [9]; compound concentration: 50uM -0.126 | [9]; compound concentration: 200uM -0.311 | [10]; compound concentration: 50uM -0.0892 | [10]; compound concentration: 200uM -0.0187

BAP1 (UniProt Q92560)
Chain of UniProt Q92560 (Q92560 whole entry): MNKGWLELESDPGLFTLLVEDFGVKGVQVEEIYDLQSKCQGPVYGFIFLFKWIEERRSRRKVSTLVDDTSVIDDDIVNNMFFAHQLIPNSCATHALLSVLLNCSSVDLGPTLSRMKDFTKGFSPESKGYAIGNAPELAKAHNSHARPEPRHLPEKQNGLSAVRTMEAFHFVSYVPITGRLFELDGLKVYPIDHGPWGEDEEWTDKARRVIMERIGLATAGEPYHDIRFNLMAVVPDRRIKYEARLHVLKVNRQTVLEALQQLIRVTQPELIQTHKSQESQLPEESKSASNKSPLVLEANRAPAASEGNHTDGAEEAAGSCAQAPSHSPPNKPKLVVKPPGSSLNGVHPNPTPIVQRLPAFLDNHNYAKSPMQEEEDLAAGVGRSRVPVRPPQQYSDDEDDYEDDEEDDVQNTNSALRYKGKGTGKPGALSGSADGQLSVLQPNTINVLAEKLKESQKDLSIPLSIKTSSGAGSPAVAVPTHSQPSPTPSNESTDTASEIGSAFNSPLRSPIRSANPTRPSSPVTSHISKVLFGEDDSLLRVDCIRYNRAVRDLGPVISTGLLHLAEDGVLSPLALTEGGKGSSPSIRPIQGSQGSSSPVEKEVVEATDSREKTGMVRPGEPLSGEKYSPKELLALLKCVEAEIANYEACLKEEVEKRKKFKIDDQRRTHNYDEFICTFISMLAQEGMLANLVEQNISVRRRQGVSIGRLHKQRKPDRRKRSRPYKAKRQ
active: [1]; compound concentration: 200uM -2.12 | [2]; compound concentration: 50uM -1.42 | [2]; compound concentration: 200uM -3.08 | [3]; compound concentration: 200uM -2.17 | [4]; compound concentration: 200uM -1.9 | [5]; compound concentration: 50uM -1.04 | [5]; compound concentration: 200uM -3.18 | [6]; compound concentration: 200uM -1.76 | [7]; compound concentration: 200uM -1.91 | [8]; compound concentration: 200uM -1.16 | [9]; compound concentration: 200uM -1.68 | [10]; compound concentration: 200uM -2.92
inactive: [1]; compound concentration: 50uM -0.773 | [3]; compound concentration: 50uM -0.833 | [4]; compound concentration: 50uM -0.731 | [6]; compound concentration: 50uM -0.373 | [7]; compound concentration: 50uM -0.341 | [8]; compound concentration: 50uM -0.448 | [9]; compound concentration: 50uM -0.426 | [10]; compound concentration: 50uM -0.924
